Compound activity from PubChem BioAssay.
A selection: hits, their analogues and other compounds. The true share with any hit is near 6.7%.
C diff growth – C. difficile growth inhibition. 0.25% of 86,000 active. AID 1259249. growth activity, negative = inhibition, % at 16 µg/mL (by protocol). Clostridium difficile clinical isolate growth, OD600, 24 h; stronger effect = lower value;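 active = mean growth activity at or below -80% and every replicate also at or below -80%; inconclusive = mean at or below -80% but some replicate above -80%; inactive = mean growth activity above -80%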
Pf Dd2 inh – inhibitors of Plasmodium falciparum Dd2 growth; activity change, % at 10 µM; P. falciparum Dd2 growth, SYBR Green, 72 h; stronger effect = lower value; 2.3% of 94,000 active; in the data active = activity change below about -80%; inconclusive = no clear call, values can overlap the other calls
T cruzi growth-1 – T. cruzi proliferation inhibition; inhibition, % at 8.34 µM; 5.9% of 77,000 active; T. cruzi beta-gal in NIH3T3, GalScreen luminescence, 90 h; AID 624255;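 active = mean inhibition above about 93%, with at least 55% of replicates each passing it, limit read from the data, passing the limit was not always enough; inconclusive = only one of those two conditions holds; inactive = neither condition holds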
T cruzi growth-2 – inhibitors of T. cruzi proliferation | shares compounds with T cruzi growth-1 | inhibition, % at 8.35 µM | 72% of 5,600 active | T. cruzi beta-gal in NIH3T3, GalScreen luminescence, 90 h | AID 651739;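 active = mean replicate inhibition above about 95% and at least 55% of replicates individually reaching it, limit read from the data; inconclusive = only one of the two criteria is met; inactive = neither criterion is met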
T cruzi growth-3 – blocks T. cruzi growth in NIH3T3 host cells; shares compounds with T cruzi growth-1; T. cruzi beta-gal in NIH3T3, GalScreen luminescence, 90 h; inhibition, % at 2.09 µM; 21% of 5,600 active; AID 651740;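 active = mean inhibition above about 95%, with at least 55% of replicates also reaching it, limit read from the data; inconclusive = meets just one of the two conditions; inactive = meets neither condition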
3T3 cytotox – NIH/3T3 (mouse) viability loss; AID 651742; shares compounds with T cruzi growth-1; cytotoxicity (signal decrease), % at 8.35 µM; NIH/3T3 viability, CellTiter-Glo ATP luminescence, 90 h; 14% of 5,600 active;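 active = mean signal decrease across replicates above about 35% based on untreated-well scatter, with enough replicates individually passing, limit read from the data; inconclusive = no rule stated though some were filed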
3T3 cytotox 2 – cytotoxicity in mouse NIH/3T3 fibroblasts | NIH/3T3 viability, CellTiter-Glo ATP luminescence, 90 h | AID 651744 | inhibition, % at 24.9 µM | 56% of 5,600 active | shares compounds with T cruzi growth-1;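 active = mean loss of cell viability signal at or above a set limit, and enough replicates individually reaching it; inconclusive = meets only the mean limit or only the replicate share; inactive = meets neither condition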
Large screens that a line does not name were inactive (follow-up assays come after a bar, where shown); ! = not confirmed by another sample.

COc1ccc(NC(=O)Nc2ccc3c(c2)C(=O)N([C@@H](C)CO)C[C@@H](C)[C@@H](CN(C)S(=O)(=O)c2ccc(Cl)cc2)OCCCC[C@@H](C)O3)cc1	T cruzi growth-1 121 | T cruzi growth-2 105 | T cruzi growth-3 inactive | 3T3 cytotox inactive | 3T3 cytotox 2 inactive
C[C@H](CO)N1C[C@H](C)[C@@H](CN(C)C(=O)Cc2cccnc2)Oc2ncc(/C=C/c3ccccc3)cc2C1=O	none (no result: C diff growth, T cruzi growth-1)
C[C@@H]1CN([C@H](C)CO)C(=O)c2cc(NC(=O)Cc3ccccc3)ccc2O[C@@H]1CN(C)Cc1ccc(C(F)(F)F)cc1	none
CS(=O)(=O)N1CCCCN2[C@H](C1)[C@@H](c1ccc(C#Cc3ccccn3)cc1)[C@@H]2CO	T cruzi growth-1 104 | T cruzi growth-2 112 | T cruzi growth-3 inactive | 3T3 cytotox inactive | 3T3 cytotox 2 inactive
C[C@@H]1CCCCO[C@@H](CN(C)C(=O)C2CCCCC2)[C@@H](C)CN([C@@H](C)CO)C(=O)c2cc(NS(=O)(=O)c3ccc(Cl)cc3)ccc2O1	none
CCCN(C)C[C@@H]1Oc2cc(C#Cc3ccccc3OC)ccc2S(=O)(=O)N([C@@H](C)CO)C[C@@H]1C	none
CCC(=O)N(C)C[C@@H]1Oc2cc(-c3ccccc3C)ccc2S(=O)(=O)N([C@H](C)CO)C[C@H]1C	none
Cc1ccc(S(=O)(=O)N2C[C@@H](O)COC[C@@H]3O[C@@H](CC(=O)N[C@@H]4CCN(Cc5ccccc5)C4)CC[C@H]32)cc1	none (no result: C diff growth)
C[C@@H]1CN([C@@H](C)CO)S(=O)(=O)c2ccc(-c3ccncc3)cc2O[C@@H]1CN(C)Cc1cccnc1	none
O=C(Nc1ccc(Cl)cc1)N[C@H]1CC[C@@H](CCn2cc(C3(O)CCCC3)nn2)O[C@@H]1CO	none (no result: C diff growth)
C[C@@H]1CCCCO[C@@H](CN(C)Cc2ccc(C(F)(F)F)cc2)[C@@H](C)CN([C@@H](C)CO)C(=O)c2cc(NC(=O)Nc3ccc(C(F)(F)F)cc3)ccc2O1	none
CCC(=O)Nc1ccc2c(c1)OC[C@H](C)N(Cc1ccccn1)C[C@@H](C)[C@@H](OC)CN(C)C2=O	none (no result: C diff growth)
CC(C)c1cn(CC[C@H]2CC[C@H](NC(=O)Nc3cc(Cl)cc(Cl)c3)[C@@H](CO)O2)nn1	none (no result: C diff growth)
O=C(Nc1ccc2c(c1)OCO2)N[C@H]1C=C[C@@H](CC(=O)N2CCN(c3ccccc3)CC2)O[C@@H]1CO	none (no result: C diff growth)
O=C(C1CC1)N1CC[C@@H]2[C@H]1c1cc(C#Cc3ccc(F)cc3)ccc1N[C@@H]2CO	none
CC(C)CC#Cc1ccc2c(c1)O[C@@H](CN(C)C(=O)C1CCCCC1)[C@@H](C)CN([C@@H](C)CO)S2(=O)=O	T cruzi growth-1 113 | T cruzi growth-2 inconclusive | T cruzi growth-3 inconclusive | 3T3 cytotox inactive | 3T3 cytotox 2 105
CN1C(=O)c2cc(NC(=O)c3ccc(F)c(F)c3)ccc2OC[C@@H]2O[C@H](CC(=O)N[C@H]3CCN(Cc4ccccc4)C3)CC[C@@H]21	T cruzi growth-1 104 (no result: Pf Dd2 inh) | T cruzi growth-2 104 | T cruzi growth-3 inactive | 3T3 cytotox inactive | 3T3 cytotox 2 32
C[C@@H]1CN([C@@H](C)CO)C(=O)Cc2cc(NS(=O)(=O)c3cn(C)cn3)ccc2O[C@H]1CN(C)Cc1ccc(C(=O)Nc2ccccc2N)cc1	none (no result: T cruzi growth-1)
COc1cccc(-c2ccc3c(c2)O[C@H](CN(C)Cc2cccnc2)[C@H](C)CN([C@H](C)CO)S3(=O)=O)c1	T cruzi growth-1 112 | T cruzi growth-2 97 | T cruzi growth-3 inactive | 3T3 cytotox 54 | 3T3 cytotox 2 64
C/C=C/c1ccc([C@@H]2[C@@H](CO)N(C(C)=O)C23CN(C(=O)c2ccncc2)C3)cc1	none (no result: T cruzi growth-1)
CC(C)CC#Cc1ccc2c(c1)O[C@@H](CN(C)C(=O)c1cccc(F)c1)[C@@H](C)CN([C@@H](C)CO)S2(=O)=O	T cruzi growth-1 102 | T cruzi growth-2 105 | T cruzi growth-3 105 | 3T3 cytotox inactive | 3T3 cytotox 2 104
Cc1cccc(S(=O)(=O)N2CCCCN3[C@H](C2)[C@H](c2ccc(C#C[C@H](C)O)cc2)[C@@H]3CO)c1	T cruzi growth-1 109.7 | T cruzi growth-2 110.3 | T cruzi growth-3 inactive | 3T3 cytotox 41.4 | 3T3 cytotox 2 inactive
Cc1ccccc1S(=O)(=O)N1CC(=O)N2[C@H](CO)[C@H](c3ccc(C#Cc4ccccc4)cc3)[C@@H]2C1	none (no result: T cruzi growth-1)
O=C(N[C@@H]1CC[C@@H](CCn2cc(-c3ccccn3)nn2)O[C@@H]1CO)c1cccnc1	none
COc1ccc(NC(=O)Nc2ccc3c(c2)C(=O)N([C@H](C)CO)C[C@H](C)[C@@H](CN(C)S(=O)(=O)c2ccc(Cl)cc2)OCCCC[C@H](C)O3)cc1	T cruzi growth-1 115 | T cruzi growth-2 104 | T cruzi growth-3 inactive | 3T3 cytotox inactive | 3T3 cytotox 2 inactive
COc1ccc(S(=O)(=O)N(C)C[C@@H]2OCCCC[C@@H](C)Oc3ccc(NC(=O)Nc4ccccc4)cc3C(=O)N([C@H](C)CO)C[C@@H]2C)cc1	none
COc1ccc(S(=O)(=O)N2CCCCN3[C@@H](CO)[C@H](c4ccc(C5=CCCC5)cc4)[C@@H]3C2)cc1	T cruzi growth-1 inconclusive | T cruzi growth-2 103.9 | T cruzi growth-3 inactive | 3T3 cytotox inactive | 3T3 cytotox 2 104.3
CC(C)C#Cc1ccc2c(c1)O[C@H](CN(C)C(=O)C1CC1)[C@@H](C)CN([C@H](C)CO)S2(=O)=O	none (no result: T cruzi growth-1)
C[C@@H]1CN([C@@H](C)CO)C(=O)c2cc(NC(=O)Cc3cn(C)c4ccccc34)ccc2O[C@@H]1CN(C)Cc1ccc(C(=O)Nc2ccccc2N)cc1	none (no result: C diff growth)
N#C[C@H]1[C@@H](c2ccc(C3=CCCC3)cc2)[C@H](CO)N1c1nc(-c2ccccc2)cs1	none (no result: T cruzi growth-1)
C[C@H]1CN([C@@H](C)CO)S(=O)(=O)c2ccc(C#Cc3ccncc3)cc2O[C@H]1CN(C)C(=O)Nc1ccc2c(c1)OCO2	none
COc1ccccc1CNC(=O)C[C@H]1C=C[C@H](NC(=O)CN(C)C)[C@@H](CO)O1	none
Cc1cccc(S(=O)(=O)N2C[C@@H](O)COC[C@@H]3O[C@H](CC(=O)NCc4ccncn4)CC[C@H]32)c1	none (no result: C diff growth)
C[C@@H]1CN([C@H](C)CO)C(=O)c2cc(NC(=O)Cc3ccccc3)ccc2O[C@@H]1CN(C)Cc1ccc(-c2ccccc2)cc1	T cruzi growth-1 113.5 | T cruzi growth-2 113.1 | T cruzi growth-3 inactive | 3T3 cytotox inactive | 3T3 cytotox 2 77.8
O=C(CCN1CCCCC1)N[C@H]1CC[C@@H](CCNC(=O)c2cc(Cl)cc(Cl)c2)O[C@@H]1CO	none (no result: C diff growth)
C[C@@H]1CN([C@@H](C)CO)S(=O)(=O)c2ccc(C3=CCCC3)cc2O[C@H]1CN(C)CC1CC1	none
